{"source": "the supplement of paper PMC7366291", "note": "Counter-ions that a name gives are not always drawn. ± gives the standard deviation of the averaged measurements.", "data": [{"tested_on": "Danio rerio Tg(wt1b:EGFP) embryo, pronephros", "assay": "glomerular width (mean of left and right), fold change vs DMSO control; higher = wider glomerulus", "details": "25 µM; exposure: 24-48 hpf", "how_it_was_run": "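Every feature is expressed as a fold change relative to the averaged DMSO-treated embryos of the same day. The exposure ran from 24 to 48 hpf at 28.5°C, with dechorionated Tg(wt1b:EGFP) zebrafish embryos in HEPES-buffered E3 containing 0.003% PTU, 0.5% DMSO and 25 μM compound. Dorsal pronephros images taken in agarose-filled 96-well plates were reduced to maximum projections, on which 16 reference points were set by hand in Fiji for a macro to compute distances and angles. Values more than 2 SD from the feature mean were not used.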", "values": [{"smiles": "CC(C)c1cccc(C(C)C)c1O", "note": "[Propofol]", "glomerular width": "1.02 ± 0.021"}, {"smiles": "CC(CCc1ccccc1)NC(C)C(O)c1ccc(O)cc1", "note": "(stereo unspecified) [Nylidrin]", "glomerular width": "1.02 ± 0.035"}, {"smiles": "CCC(C)C1O[C@]2(C=C[C@@H]1C)C[C@@H]1CC(C/C=C(\\C)[C@@H](OC3C[C@H](OC)[C@@H](OC4C[C@H](OC)[C@@H](O)[C@H](C)O4)[C@H](C)O3)[C@@H](C)/C=C/C=C3\\COC4[C@H](O)C(C)=CC(C(=O)O1)[C@]34O)O2", "note": "(stereo partly specified) [Avermectin B1a]", "glomerular width": "0.898 ± 0.044"}, {"smiles": "CC(C)[N+](C)(CCC(C(N)=O)(c1ccccc1)c1ccccc1)C(C)C", "note": "[Isopropamide iodide]", "glomerular width": "1.0283 ± 0.001"}, {"smiles": "C=CCN1CC[C@]23c4c5ccc(O)c4O[C@H]2C(=O)CC[C@@]3(O)[C@H]1C5", "note": "[Naloxone hydrochloride]", "glomerular width": "1.01 ± 0.055"}, {"smiles": "CC(=O)OC1CN2CCC1CC2", "note": "(stereo unspecified) [Aceclidine Hydrochloride]", "glomerular width": "1.053 ± 0.01"}, {"smiles": "CCC1(CC)C(=O)C=CNC1=O", "note": "[Pyrithyldione]", "glomerular width": "1.034 ± 0.0093"}, {"smiles": "C=C1CC[C@@]2(O)[C@H]3Cc4ccc(O)c5c4[C@@]2(CCN3CC2CC2)[C@H]1O5", "note": "[Nalmefene hydrochloride]", "glomerular width": "1.016 ± 0.01"}, {"smiles": "CN1C[C@H](C(=O)N[C@]2(C)O[C@@]3(O)[C@@H]4CCCN4C(=O)[C@H](Cc4ccccc4)N3C2=O)C[C@@H]2c3cccc4[nH]cc(c34)C[C@H]21", "note": "[Dihydroergotamine tartrate]", "glomerular width": "1.0661 ± 0.00016"}, {"smiles": "C#CCN(C)[C@H](C)Cc1ccccc1", "note": "[Selegiline hydrochloride]", "glomerular width": "0.969 ± 0.055"}, {"smiles": "C[C@]12N[C@H](Cc3ccccc31)c1ccccc12", "note": "[Dizocilpine maleate]", "glomerular width": "1.03 ± 0.077"}]}]}
